In PubChem BioAssay (NCATS):
“And” between values parts separate entries of the source, which are not always exact repeats. Equal entries are not always repeated. Records with an inconclusive call do not appear. Where a structure was tested more than once in an assay, its records may differ in their call. Values without a mark were called inactive. The source made the active and inactive calls. Calls come from the whole dose curve; as a rule, active = well fitted curve in the direction sought with a large enough effect; inconclusive = small, poorly fitted or top-dose-only effect, or another doubt; inactive = no such curve, though single readings can be large; an effect the other way counts as inactive or inconclusive. Where a SMILES comes first, the peptide text is derived from it. Bridges are numbered along the chain shown (N, C = ends).

Legend:
Tov112D = assay: Primary qHTS to identify gynecologic anti-cancer compounds using libraries of approved drugs and bioactive compounds (AID 1345084); details: Gynecologic cancer cell panel viability, ATPlite luminescence, 48 h; series mostly up to 57.5 µM; note: nearly all actives have a fitted effect of over 55% in size
In short: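 In this quantitative HTS, cell killing is estimated from loss of ATP-dependent luciferase light. Cells see five compound concentrations over a 48 h exposure.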

[1] = Drug repurposing screens with cells derived from glioblastoma tumor samples (AID 1345199); details: GBM patient neurospheres viability, ATP luminescence, 48 h; note: nearly all actives have a fitted effect of over 40% in size; note: potency is the fitted concentration of half-maximal effect
In short: (§1)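 Four patient lines of CD133+ GBM neurospheres were screened at several concentrations; hits were retested in those lines plus three slower-growing GBM lines, using 48-hour treatment and ATP-based viability.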

[2] = qHTS assay to identify inhibitors of the type 1 interferon - major histocompatibility complex class I in skeletal muscle: Counter screen cell viability and HiBit confirmation (AID 1347412); details: iHSKM muscle cells + IFN-b, HiBiT or CellTiter-Glo, 24 h; for activity change, negative = inhibition: at 45.9 µM (top of the series); note: potency is the fitted concentration of half-maximal effect; for all read-outs here: nearly all actives have a fitted effect of over 60% in size
In short: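 CRISPR HLA-B*08:01-HiBit immortalized human myoblasts (C25cl48) stimulated with 4 ng/ml IFN-beta and compounds (12-point 1:3, top 46 uM final) for 24 h at 37 C. Duplicate plates read by HiBit lytic luminescence or CellTiter Glo ATP.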

astro = assay: Drug repurposing screens with cells derived from glioblastoma tumor samples (AID 1345199); details: viability, ATP luminescence, 48 h; series mostly up to 45.9 µM; note: nearly all actives have a fitted effect of over 40% in size; note: potency is the fitted concentration of half-maximal effect
In short: as §1

[3] = at 45.9 µM (top of the series), tumour line B
[4] = at 45.9 µM (top of the series), tumour line D
[5] = at 46 µM (top of the series), tumour line A
[6] = at 46.1 µM (top of the series), tumour line C
% is set by controls: 0 for no effect and ±100 for the full control effect.

C=C1C(=O)O[C@@H]2/C=C(/C)[C@@H](OC(C)=O)C/C=C(\C)C[C@@H](OC(=O)/C(=C/CO)CO)[C@@H]12
Potency (Tov112D): inactive

Cc1cc(-n2c(=O)[nH]c(=O)n(C)c2=O)ccc1Oc1ccc(S(=O)(=O)C(F)(F)F)cc1
Potency ([1]; tumour line C): 20.6 µM (active)

O=C(CCCN1CCC(n2c(=S)[nH]c3ccccc32)CC1)c1ccc(F)cc1
Potency ([1]; tumour line D): 11.2 µM (active)

CN1CCN(C2CCN(C(=O)Nc3cc(Oc4ccc(NC(=O)C5(C(=O)Nc6ccc(F)cc6)CC5)c(F)c4)ccn3)CC2)CC1
Potency ([2]; HiBiT): 4.97 µM (active)
Potency ([2]; Viability): 14 µM (active)

CCn1nc(C2CCN(C(=O)CCO)CC2)nc1-c1cnc(N)c(-c2nnc(C(C)(C)C)o2)n1
activity change, negative = inhibition ([2]; HiBiT): -28.4%

C[C@H](Nc1ncnc2nc[nH]c12)c1cc2cccc(Cl)c2c(=O)n1-c1ccccc1
activity change, negative = inhibition ([2]; Viability): -19.3%

Cc1[nH]c(/C=C2\C(=O)Nc3ccc(F)cc32)c(C)c1C(=O)NCCN1CCCC1
activity change, negative = inhibition ([2]; Viability): -1.6%

CCOC(=O)Nc1ccc2c(c1)N(C(=O)CN(C)C)c1ccccc1CC2
activity, negative = cell killing ([1]; at 99.2 µM (top of the series), tumour line C): -30.7%
Potency ([1]; tumour line D): 56.2 µM (active)

CCCCCCCC(=O)CC[C@@H]1[C@@H](C/C=C\CCCC(=O)OC(C)C)[C@@H](O)C[C@H]1O
Potency ([1]; tumour line D): 15.8 µM (active)

CS(=O)(=O)NC(=O)CCC/C=C\C[C@H]1C(=O)C[C@@H](O)[C@@H]1/C=C/[C@H](O)COc1ccccc1
activity, negative = cell killing [1, 3]: -2.71%
activity, negative = cell killing [1, 4]: -15.8%
activity, negative = cell killing [1, 5]: -29.7%
activity, negative = cell killing [1, 6]: 0.501%
Potency (astro): inactive

O=c1[nH]cnc2[nH]cc(CN3CCCCC3)c12
activity, negative = cell killing [1, 3]: -5.2%
activity, negative = cell killing [1, 4]: -0.491%
activity, negative = cell killing [1, 5]: 2.77%
activity, negative = cell killing [1, 6]: -8.31%
Potency (astro): inactive

O=S(O)CNc1ccc(S(=O)(=O)c2ccc(NCS(=O)O)cc2)cc1
activity, negative = cell killing [1, 3]: -3.7%
activity, negative = cell killing [1, 4]: 0.377%
activity, negative = cell killing [1, 5]: -17.9%
activity, negative = cell killing [1, 6]: -2.81%
Potency (astro): inactive

CCCCCC(O)/C=C/C=O (stereo unspecified)
activity, negative = cell killing [1, 3]: 5.27%
activity, negative = cell killing [1, 4]: -8.74%
activity, negative = cell killing [1, 5]: -27.6%
activity, negative = cell killing [1, 6]: 8.89%
Potency (astro): inactive

CS(=O)(=O)OCCCNCCCOS(C)(=O)=O
activity, negative = cell killing [1, 3]: 5.52%
activity, negative = cell killing [1, 4]: -25.4%
activity, negative = cell killing [1, 6]: 2.38%
Potency ([1]; tumour line A): 39.8 µM (active)
Potency (astro): inactive

COC[C@H](c1ccc(C(F)(F)F)cc1)N1CCN(C2(C)CCN(C(=O)c3c(C)ncnc3C)CC2)C[C@H]1C
activity, negative = cell killing [1, 3]: -1.49%
activity, negative = cell killing [1, 4]: -13.4%
activity, negative = cell killing [1, 6]: 5.67%
Potency ([1]; tumour line A): 11.2 µM (active)
Potency (astro): inactive

C=C[C@]1(C)C[C@@H](OC(=O)CO)[C@]2(C)[C@H](C)CC[C@]3(CCC(=O)[C@H]32)[C@@H](C)[C@@H]1O
activity, negative = cell killing [1, 3]: -6.6%
activity, negative = cell killing [1, 4]: -13.7%
activity, negative = cell killing [1, 5]: -29.8%
activity, negative = cell killing [1, 6]: -2.01%
Potency (astro): inactive

CCCC(=O)O[C@]1(C(=O)COC(=O)CC)[C@@H](C)C[C@H]2[C@@H]3CCC4=CC(=O)C=C[C@]4(C)[C@@]3(F)[C@@H](O)C[C@@]21C
activity, negative = cell killing [1, 3]: -13%
activity, negative = cell killing [1, 4]: -14.2%
activity, negative = cell killing [1, 6]: 9.54%
Potency ([1]; tumour line A): 12.6 µM (active)
Potency (astro): inactive

NCCCC[C@H](NC(=O)[C@@H]1CCCN1C(=O)[C@@H]1CSSC[C@H](NC(=O)CNC(=O)CNC(=O)CN)C(=O)N[C@@H](Cc2ccc(O)cc2)C(=O)N[C@@H](Cc2ccccc2)C(=O)N[C@@H](CCC(N)=O)C(=O)N[C@@H](CC(N)=O)C(=O)N1)C(=O)NCC(N)=O (H-GGGCYFQNCPKG-NH2; disulfide 4-9)
activity, negative = cell killing [1, 3]: -8.67%
activity, negative = cell killing [1, 4]: 3.33%
activity, negative = cell killing [1, 5]: -28%
activity, negative = cell killing [1, 6]: 22.1%
Potency (astro): inactive

CCC(CN)CC(C)CCNCC(O)CNCC(C)CC(CC)CN (stereo unspecified)
activity, negative = cell killing [1, 3]: -0.989%
activity, negative = cell killing [1, 4]: -7.35%
activity, negative = cell killing [1, 5]: -19.2%
activity, negative = cell killing [1, 6]: -0.671%
Potency (astro): inactive

O=P(O)(O)C(Sc1ccc(Cl)cc1)P(=O)(O)O
activity, negative = cell killing [1, 3]: 3.66%
activity, negative = cell killing [1, 4]: -1.38%
activity, negative = cell killing [1, 5]: -1.1%
activity, negative = cell killing [1, 6]: -7.59%
Potency (astro): inactive

C/C(=C(/CCO)SSCC1CCCO1)N(C=O)Cc1cnc(C)nc1N (stereo unspecified)
activity, negative = cell killing [1, 3]: -8.31% and -21.8%
activity, negative = cell killing [1, 4]: -10.4% and -21.6%
activity, negative = cell killing [1, 6]: -12.1% and -0.697%
Potency ([1]; tumour line A): 25.1 µM (active)
Potency (astro): inactive

CCCC(CCC)C(N)=O
activity, negative = cell killing [1, 3]: 1.34%
activity, negative = cell killing [1, 4]: -12.3%
activity, negative = cell killing [1, 5]: -16.5%
activity, negative = cell killing [1, 6]: 0.0882%
Potency (astro): inactive
